“And” between values parts separate entries of the source, which are not always exact repeats. Identical values can stand only once. Among all 5,500 compounds or so, about 2,000 (36%) were called active. Not shown: some 18% with an inconclusive outcome. No stated cut-off is given here; in the data, active means normalized growth mostly below about 0.91 (no sharp cut-off); inconclusive means no clear call, values can overlap the other calls; inactive means mostly above about 0.92. Some of the results follow.
Experiment: chemical genetic growth profiling, strain panel (AID 1159580);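 further: tested at 20 µM; growth read once vehicle control cultures reached saturation at 30 °C; 1 = growth at the plate median or of vehicle wells; lower values mean less growth of the strain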
Details: growth OD

Measured: normalized growth

C#CCN(C)Cc1ccccc1
inactive: S. cerevisiae deletion strains, locus YJR075W, strain HOC1, hits give low values 0.991 | S. cerevisiae deletion strains, locus YKL009W, strain mrt4, hits give low values 1.02 | S. cerevisiae deletion strains, locus YKL068W, hits give low values 1 | S. cerevisiae deletion strains, locus YKL085W, strain MDH1 (second series), hits give low values 1 | S. cerevisiae deletion strains, locus YKL085W, strain MDH1, hits give low values 1 | S. cerevisiae deletion strains, locus YKL160W, strain elf1, hits give low values 1.01 | S. cerevisiae deletion strains, locus YKL190W, strain CNB1, hits give low values 0.997 | S. cerevisiae deletion strains, locus YKR001C, strain vps1, hits give low values 1.02 | S. cerevisiae deletion strains, locus YKR026C, strain gcn3, hits give low values 1.02 | S. cerevisiae deletion strains, locus YKR091W, strain srl3, hits give low values 1.02 | S. cerevisiae deletion strains, locus YLL001W, strain dnm1, hits give low values 1.02 | S. cerevisiae deletion strains, locus YLL026W, hits give low values 1 | S. cerevisiae deletion strains, locus YLL041C, strain sdh2, hits give low values 0.968 | S. cerevisiae deletion strains, locus YLR027C, strain aat2, hits give low values 0.991 | S. cerevisiae deletion strains, locus YLR039C, strain RIC1, hits give low values 1.02 | S. cerevisiae deletion strains, locus YLR058C, strain SHM2, hits give low values 0.998 | S. cerevisiae deletion strains, locus YLR102C, strain apc9, hits give low values 1.01 | S. cerevisiae deletion strains, locus YLR113W, strain HOG1, hits give low values 1 | S. cerevisiae deletion strains, locus YLR221C, strain rsa3, hits give low values 1.01 | S. cerevisiae deletion strains, locus YLR258W, strain gsy2, hits give low values 1 | S. cerevisiae deletion strains, locus YLR262C, strain YPT6 (second series), hits give low values 1.05 | S. cerevisiae deletion strains, locus YLR262C, strain YPT6, hits give low values 0.997 | S. cerevisiae deletion strains, locus YLR268W, strain sec22, hits give low values 1.06 | S. cerevisiae deletion strains, locus YLR320W, strain mms22, hits give low values 0.99 | S. cerevisiae deletion strains, locus YLR330W, strain CHS5, hits give low values 1 | S. cerevisiae deletion strains, locus YLR342W, strain FKS1 (second series), hits give low values 1.02 | S. cerevisiae deletion strains, locus YLR342W, strain FKS1, hits give low values 1.03 | S. cerevisiae deletion strains, locus YLR357W, strain rsc2, hits give low values 1.05 | S. cerevisiae deletion strains, locus YLR370C, strain arc18, hits give low values 0.987 | S. cerevisiae deletion strains, locus YLR371W, strain rom2, hits give low values 1.02 | S. cerevisiae deletion strains, locus YLR384C, strain iki3, hits give low values 0.996 | S. cerevisiae deletion strains, locus YLR418C, strain cdc73, hits give low values 1.02 | S. cerevisiae deletion strains, locus YML016C, strain PPZ1, hits give low values 1 | S. cerevisiae deletion strains, locus YML032C, strain rad52, hits give low values 1.02 | S. cerevisiae deletion strains, locus YML120C, strain ndi1, hits give low values 0.999 | S. cerevisiae deletion strains, locus YML124C, strain tub3, hits give low values 1.01 | S. cerevisiae deletion strains, locus YMR058W, strain fet3, hits give low values 1.04 | S. cerevisiae deletion strains, locus YMR078C, strain ctf18, hits give low values 1.02 | S. cerevisiae deletion strains, locus YMR125W, strain sto1, hits give low values 1.03 | S. cerevisiae deletion strains, locus YMR129W, hits give low values 0.988 | S. cerevisiae deletion strains, locus YMR205C, strain PFK2, hits give low values 0.98 | S. cerevisiae deletion strains, locus YMR223W, strain ubp8, hits give low values 0.98 | S. cerevisiae deletion strains, locus YMR231W, strain pep5, hits give low values 1.02 | S. cerevisiae deletion strains, locus YMR263W, strain SAP30, hits give low values 0.995 | S. cerevisiae deletion strains, locus YMR307W, strain GAS1, hits give low values 0.994 and 0.99 | S. cerevisiae deletion strains, locus YNL067W, strain RPL9B, hits give low values 0.99 | S. cerevisiae deletion strains, locus YNL071W, strain lat1, hits give low values 1.02 | S. cerevisiae deletion strains, locus YNL128W, strain TEP1, hits give low values 1.01 and 0.994 | S. cerevisiae deletion strains, locus YNL153C, strain GIM3, hits give low values 1.15 | S. cerevisiae deletion strains, locus YNL175C, strain NOP13, hits give low values 1.01 | S. cerevisiae deletion strains, locus YNL183C, strain NPR1, hits give low values 0.944 | S. cerevisiae deletion strains, locus YNL197C, strain WHI3, hits give low values 1.01 | S. cerevisiae deletion strains, locus YNL209W, strain ssb2, hits give low values 1.02 | S. cerevisiae deletion strains, locus YNL224C, strain SQS1, hits give low values 1.04 | S. cerevisiae deletion strains, locus YNL233W, strain BNI4, hits give low values 0.996 | S. cerevisiae deletion strains, locus YNL248C, strain rpa49, hits give low values 1.03 | S. cerevisiae deletion strains, locus YNL250W, strain rad50, hits give low values 1.01 | S. cerevisiae deletion strains, locus YNL271C, strain bni1, hits give low values 1.02 | S. cerevisiae deletion strains, locus YNL298W, strain CLA4, hits give low values 1.03 | S. cerevisiae deletion strains, locus YNL307C, strain MCK1, hits give low values 1.03 | S. cerevisiae deletion strains, locus YNL322C, strain KRE1 (second series), hits give low values 1.03 | S. cerevisiae deletion strains, locus YNR049C, strain mso1, hits give low values 0.961 | S. cerevisiae deletion strains, locus YNR052C, strain pop2, hits give low values 1.03 | S. cerevisiae deletion strains, locus YOL006C, strain TOP1, hits give low values 1 | S. cerevisiae deletion strains, locus YOL012C, strain htz1 0.939 | S. cerevisiae deletion strains, locus YOL147C, strain pex11, hits give low values 1.02 | S. cerevisiae deletion strains, locus YOR001W, strain rrp6, hits give low values 1.01 | S. cerevisiae deletion strains, locus YOR061W, strain CKA2, hits give low values 1 | S. cerevisiae deletion strains, locus YOR069W, strain VPS5, hits give low values 1 | S. cerevisiae deletion strains, locus YOR070C, strain gyp1, hits give low values 1.01 | S. cerevisiae deletion strains, locus YOR080W, strain dia2, hits give low values 1.02 | S. cerevisiae deletion strains, locus YOR083W, strain WHI5 (second series), hits give low values 1.01 | S. cerevisiae deletion strains, locus YOR083W, strain WHI5, hits give low values 1 | S. cerevisiae deletion strains, locus YOR106W, strain vam3, hits give low values 0.996 | S. cerevisiae deletion strains, locus YOR136W, strain idh2, hits give low values 1.01 | S. cerevisiae deletion strains, locus YOR144C, strain elg1, hits give low values 1.01 | S. cerevisiae deletion strains, locus YOR184W, strain ser1, hits give low values 1.01 | S. cerevisiae deletion strains, locus YOR231W, strain MKK1, hits give low values 0.997 | S. cerevisiae deletion strains, locus YOR265W, strain rbl2, hits give low values 1.01 | S. cerevisiae deletion strains, locus YOR270C, strain vph1, hits give low values 1.06 | S. cerevisiae deletion strains, locus YOR290C, strain snf2, hits give low values 0.999 | S. cerevisiae deletion strains, locus YOR316C, strain cot1, hits give low values 1.02 | S. cerevisiae deletion strains, locus YPL051W, strain arl3, hits give low values 1.02 | S. cerevisiae deletion strains, locus YPL078C, strain atp4, hits give low values 1.05 | S. cerevisiae deletion strains, locus YPL106C, strain sse1, hits give low values 1.07 | S. cerevisiae deletion strains, locus YPL240C, strain hsp82, hits give low values 0.979 | S. cerevisiae deletion strains, locus YPL256C, strain CLN2, hits give low values 0.939 | S. cerevisiae deletion strains, locus YPR119W, strain clb2, hits give low values 1.02 | S. cerevisiae deletion strains, locus YPR141C, strain kar3, hits give low values 1 | S. cerevisiae deletion strains, locus YPR163C, strain tif3, hits give low values 1.02 | S. cerevisiae deletion strains, locus YPR167C, strain met16, hits give low values 1.02 | S. cerevisiae deletion strains, strain wtn01, hits give low values 1.02 | S. cerevisiae strains, strain wild type, hits give low values 0.998
